Measured values as given in the supplement of paper PMC3414501.
Structures can show the parent of a compound that is named as a salt. Unmarked numbers belong to inactive results.

What was measured:
[1] = test system: S. cerevisiae SK1 pCDA2-eGFP (USY613), sporulating; assay: CDA2-GFP sporulation assay sensitivity score (z-score vs DMSO controls); higher = stronger inhibition of sporulation, active = hit call of the paper;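 note: active if sensitivity score above 5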
[2] = test system: S. cerevisiae AD1-9 (efflux-pump deficient), vegetative growth in YPD; assay: growth sensitivity score (doubling time z-score vs DMSO controls); higher = slower growth, strongly negative scores also mark growth inhibition (complete suppression), active = hit call of the paper
How it was run: (§1)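 Rich medium in microtiter plates was seeded with Saccharomyces cerevisiae strains BY4741 and AD1-9 at an OD600 of 0.065, and compounds were added as a 1:100 dilution of DMSO stock. A Tecan GENios reader recorded optical density every 15 min for 24 hours, with eight solvent-only wells in each experiment. Average doubling time was the time to reach a set generation point divided by generation number. The growth sensitivity score was the compound mean minus the solvent-only mean, divided by the solvent-only standard deviation.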

[3] = test system: S. cerevisiae BY4741 (wild-type), vegetative growth in YPD; assay: as above
How it was run: as §1

[4] = stock concentration (mM, diluted 1:100): 7.3
[5] = stock concentration (mM, diluted 1:100): 10
[6] = stock concentration (mM, diluted 1:100): 9
[7] = stock concentration (mM, diluted 1:100): 8.7
[8] = stock concentration (mM, diluted 1:100): 11.3

Q: How did the “CDA2-GFP sporulation assay sensitivity score” value [1, 4] turn out when `CN1[C@@H]2CC(OC(=O)[C@H](CO)c3ccccc3)C[C@H]1[C@@H]1O[C@@H]12` (some centres undefined) was run?
A: -0.1

Q: And the growth sensitivity score [2, 4]?
A: -1.56

Q: What about the growth sensitivity score [3, 4] of the same molecule?
A: -0.06

Q: Which “CDA2-GFP sporulation assay sensitivity score” value [1, 5] does the source give for `NC(=O)C[S+]([O-])C(c1ccccc1)c1ccccc1` (centres undefined) [Modafinil] here?
A: -0.48

Q: And the growth sensitivity score [2, 5]?
A: -1.24

Q: What about the growth sensitivity score [3, 5] of the same molecule?
A: -1.13

Q: `NC1=NC(=O)C(c2ccccc2)O1` (centres undefined) [Pemoline] was tested. Which “CDA2-GFP sporulation assay sensitivity score” value [1, 5] did it give?
A: 0.99

Q: And the growth sensitivity score [2, 5]?
A: 0.67

Q: And the growth sensitivity score [3, 5]?
A: -1.83

Q: How did the growth sensitivity score [2, 5] turn out when `CCCN1C[C@H](CSC)C[C@@H]2c3cccc4[nH]cc(c34)C[C@H]21` [Pergolide mesylate] was run?
A: 3.13 (active)

Q: What about the growth sensitivity score [3, 5] of the same molecule?
A: 2.05 (active)

Q: How did the “CDA2-GFP sporulation assay sensitivity score” value [1, 5] turn out when `C[C@H]1CCC[C@H](O)CCCCCc2cc(O)cc(O)c2C(=O)O1` [Zeranol] was run?
A: -2.75

Q: And the growth sensitivity score [2, 5]?
A: 18.3 (active)

Q: And the growth sensitivity score [3, 5]?
A: 1.77

Q: How did the “CDA2-GFP sporulation assay sensitivity score” value [1, 6] turn out when `Cc1ncc2n1-c1ccc(Cl)cc1C(c1ccccc1F)=NC2` [Midazolam hydrochloride] was run?
A: 6.54 (active)

Q: What about the growth sensitivity score [2, 6] of the same molecule?
A: 12.1 (active)

Q: What about the growth sensitivity score [3, 6] of the same molecule?
A: 0.95

Q: What does the source list for `NCCc1ccccn1` [2-(2-aminoethyl)pyridine]?
A: CDA2-GFP sporulation assay sensitivity score [1, 5]: -1.07; growth sensitivity score [2, 5]: -0.62; growth sensitivity score [3, 5]: -1.35

Q: Which results are given for `CC(NC(C)(C)C)C(=O)c1cccc(Cl)c1` (centres undefined) [Bupropion hydrochloride]?
A: CDA2-GFP sporulation assay sensitivity score [1, 7]: 3.2; growth sensitivity score [2, 7]: -0.08; growth sensitivity score [3, 7]: -0.87

Q: What does the source list for `c1cncc([C@@H]2CCCN2)c1` [Nornicotine]?
A: CDA2-GFP sporulation assay sensitivity score [1, 5]: 2.1; growth sensitivity score [2, 5]: -0.25; growth sensitivity score [3, 5]: 0.91

Q: For `CC(C)CC(N(C)C)C1(c2ccc(Cl)cc2)CCC1` (centres undefined) [Sibutramine], which “CDA2-GFP sporulation assay sensitivity score” value [1, 8] is on record?
A: 3.27

Q: And the growth sensitivity score [2, 8]?
A: 5.47 (active)

Q: And the growth sensitivity score [3, 8]?
A: 3.69 (active)
